Compound activity (PubChem)
Shown are actives, neighbours in structure and some others; about 19% of the full set was active somewhere.
DT40 TDP1 no CPT: qHTS for Inhibitors of human tyrosyl-DNA phosphodiesterase 1 (TDP1): qHTS in cells in absence of CPT | hit rate 15% among 420,000 | Potency, µM (series often up to 46.2 µM), for inactives: at the top dose activity change, negative = growth inhibition, usual class: inhibitors | DT40 Tdp1-/- hTDP1 cells, no CPT, ATP luminescence, 48 h; note: potency is the fitted concentration of half-maximal effect; nearly all actives have a fitted effect of over 55% in size
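Growth kinetics read by CellTiter-Glo luminescence after ≥48 hr at 37 °C. Cells: DT40 Tdp1-/- stably carrying human TDP1, 400 per well, compound exposure in the absence of CPT (DMSO vehicle).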
IL-1B inflam inh: qHTS for Inhibitors of Inflammasome Signaling: IL-1-beta AlphaLISA Primary Screen. THP-1 LPS/ATP IL-1B secretion, AlphaLISA, 16 h; hits give low values. activity change, % at 57.5 µM. hit rate 4.7% among 360,000. AID 743279, 2014; in the data active = activity change below about -50%; inconclusive = mostly about -30% to -49%
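THP-1 cells pretreated 1 hr with compounds (up to 57.5 uM final), then stimulated with LPS (250 ng/mL final) plus ATP (1.25 mM final); secreted IL-1B measured by AlphaLISA after 16 hr, decreased signal indicating inhibition.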
DT40 TDP1 CPT: qHTS for Inhibitors of human tyrosyl-DNA phosphodiesterase 1 (TDP1): qHTS in cells in presence of CPT. AID 686979, 2013. chicken DT40 Tdp1-/-;hTDP1 cells + 20 nM CPT, ATP luminescence, 48 h. Potency, µM (highest dose often 46.2 µM), without a hit: at the highest dose activity change, negative = growth inhibition, usual class: inhibitors. hit rate 12% among 420,000; note: potency is the fitted concentration of half-maximal effect; nearly all actives have a fitted effect of over 55% in size
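Chicken DT40 Tdp1-/- cells stably complemented with human TDP1 were seeded at 400 cells/well in medium containing 20 nM camptothecin, exposed to pin-transferred compounds, and grown at 37 °C for at least 48 hr. Viability was read as ATP luminescence.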
HT1080 IDH1KD tx: qHTS for induction of synthetic lethality in tumor cells producing 2HG: qHTS for the HT-1080-IDH1KD cell line. HT-1080 IDH1 knockdown viability, ATP luminescence, 48 h. Potency, µM (series often up to 46.1 µM), inactives show at the top dose activity, negative = toxicity, hits mostly cytotoxic. hit rate 2% among 360,000;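 note: potency is the fitted concentration of half-maximal effect; 0% = DMSO wells and -100% = cell-free medium wells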
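In this qHTS, HT-1080 cells depleted of IDH1 are exposed for 48 h at 37 °C to compound titrations. Toxicity is scored from CellTiter-Glo luminescence, with DMSO as full viability and medium alone as none.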
HT1080-NT tox: qHTS for induction of synthetic lethality in tumor cells producing 2HG: qHTS for the HT-1080-NT fibrosarcoma cell line | HT-1080-NT fibrosarcoma viability, CellTiter-Glo ATP luminescence, 48 h | Potency, µM (series often up to 46.1 µM), for inactives: top-dose activity, negative = less viability, most hits filed as cytotoxic | hit rate 1.6% among 360,000 | AID 686970, 2013;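 note: NT is the 2HG producing partner of a matched IDH1 knockdown line; potency is the fitted concentration of half-maximal effect; 0% = DMSO-treated cells and -100% = media-only wells without cells; nearly all actives have a fitted effect of over 55% in size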
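Luminescent CellTiter-Glo readout after 48 hours of compound exposure at 37 degrees C defined viability of HT-1080-NT cells. Activity was normalized to DMSO wells and cell-free media wells; concentration-response curves were fitted and assigned curve classes.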
Active calls of the source: *; ? = inconclusive; · = no result given; [ ] = another dose, or the depositor's remark. Unless noted, calls come from the whole dose curve; as a rule, active = well fitted curve in the direction sought with a large enough effect; inconclusive = small, poorly fitted or top-dose-only effect, or another doubt; inactive = no such curve, though single readings can be large; an effect the other way counts as inactive or inconclusive. Unless noted, % is set by controls: 0 for no effect and ±100 for the full control effect.

SMILES | DT40 TDP1 no CPT | IL-1B inflam inh | DT40 TDP1 CPT | HT1080 IDH1KD tx | HT1080-NT tox
COc1ccc(/C=C/C(=O)N2CC(C)OC(C)C2)cc1OC (stereo unspecified) | -11.7% | -11.8 | 2.4% | 1.0% | 14.6%
CCCC(=O)N=C1SC2CS(=O)(=O)CC2N1c1ccc(CC)cc1 (stereo unspecified) | 3.5% | -3.8 | 6.9% | 10.1% | 4.6%
COc1cc(N(C)C)ccc1C=c1c2ccccc2n2c1cc(-c1ccccc1)[n+]2C | 0.366µM* | -99.7* | 0.517µM* | 11.6µM* | ?
CCOC(=O)N1CCN(C(=O)Cn2nc(C)n3nc(-c4ccc(CC)cc4)cc3c2=O)CC1 | 20.6µM* | 12.5 | 16.4µM* | -1.9% | -0.9%
COc1ccc(C(=O)NCCc2c[nH]c3ccccc23)cc1S(=O)(=O)N1CCOCC1 | ? | 17.4 | 1.1% | -9.4% | -1.3%
C=CCC[C@H](Cc1ccc(F)cc1)C(=O)OC[C@@H]1CCCN1C(=O)[C@@H](CC=C)CC(=O)NCCO | 20.6µM* | 5.8 | ? | -5.0% | 6.6%
CCc1ccc(C(=O)CSc2nc3ccccc3c(=O)[nH]2)cc1 | 1.64µM* | 51.2 | 1.46µM* | 1.2% | 0.9%
COc1cc(N=Nc2c(O)c3ccccc3[nH]c2=O)c(OC)cc1N=Nc1ccccc1 | 13µM* | 24.1 | ? | 6.7% | 1.7%
C=C1C(=O)O[C@H]2[C@H]1CC/C(C)=C\CC[C@@]1(C)O[C@@H]21 | 2.66µM* | · | 2.37µM* | · | ·
CC(Sc1nc(-c2ccccc2)cc(C(F)(F)F)n1)C(=O)N1CCCCC1 (stereo unspecified) | ? | -12.9 | ? | 1.5% | -2.9%
O=C(NCc1ccc2c(c1)OCO2)c1c(F)c(F)c(F)c(F)c1F | 4.1% | -64.7* | -9.3% | 0.1% | -15.4%
Cc1cc2nc(-c3ccc(OCc4ccccc4C)cc3)cc(C(F)(F)F)n2n1 | 16.4µM* | · | ? | · | ·
Fc1ccc(COc2ccc3ccccc3c2CNc2nn[nH]n2)cc1 | 14.3% | -10.2 | 3.5% | ? | ?
Cc1cccn2c(=O)c(C=C(C#N)C#N)c(N3CCN(c4cccc(Cl)c4)CC3)nc12 | ? | -74.8* | -19.6% | 8.7% | 8.2%
CS(=O)(=O)Nc1ccc(C2=NN(C(=O)c3ccco3)C(c3ccc(F)cc3)C2)cc1 (stereo unspecified) | 16.4µM* | -78.7* | -29.5% | -30.4% | -22.2%
COc1ccc(Nc2ncnc3c2cnn3-c2cccc(C)c2)cc1OC | -12.7% | -17.0 | ? | 15.5% | 4.3%
CCn1c(=NC(=O)CS(=O)(=O)c2ccccc2)sc2cccc(OC)c21 | 13µM* | -59.1* | ? | -0.9% | 2.9%
CCOC(=O)C(C(=O)OCC)N(C#N)c1nc(C)cc(C)n1 | -6.2% | -4.3 | -4.9% | 8.8%[9.24 µM] | 5.9%
Cc1ccc(NS(=O)(=O)N(C)C)cc1 | -26.8% | 29.2 | 5.0% | 15.3% | 9.9%
CCCn1c(N)c(N(CCOC)C(=O)CSCC(=O)Nc2cccc(C)c2)c(=O)[nH]c1=O | 2.9% | 15.6 | 1.9% | 1.2% | 5.8%
CN(Cc1ccccc1)c1ccc(N2C(=O)CCCC2=O)cc1[N+](=O)[O-] | ? | -10.3 | -12.2% | -0.2% | -0.6%
Cc1ccc2oc(C(=O)NCC(c3ccco3)N(C)C)c(C)c2c1 (stereo unspecified) | 4.11µM* | 13.6 | ? | 0.0% | 0.9%
COc1ccc(C(c2nnnn2C(C)(C)C)N2CCN(c3nc4ccccc4s3)CC2)cc1OC (stereo unspecified) | 1.7% | 0.0 | ? | 0.3% | 11.1%
Cc1cc(C)c([N+](=O)[O-])cc1-c1ccc(/C=N/c2c(-c3ccco3)nc3ccccn23)o1 | 14.6µM* | -15.2 | 14.6µM* | -26.2% | -24.2%
Cn1cc(CN(C(=O)Nc2ccc(Cl)c(Cl)c2)C2CCCCC2)c2ccccc21 | 4.11µM* | · | 2.31µM* | · | ·
Cc1[nH]c(C)c2c(=O)n(Cc3ccc(Cl)cc3)ncc12 | 2.4% | -9.4 | -1.4% | 10.8% | -2.7%
